Screening results from PubChem BioAssay.
MenB inh: blocks the Mycobacterium tuberculosis MenB enzyme. inhibition, % (no concentration beside the values). MenB enzyme assay, absorbance read-out. 0.43% of 100,000 active. P9WNP5; in the data active = inhibition above about 21%, passing the limit was not always enough
AID504770: growth inhibitors of E. coli YBA685 in a screen for V. cholerae RctB (chromosome II replication) inhibitors | 0.27% of 130,000 active | E. coli YBA685 rctB-dependent plasmid, OD600 growth, 3 h; active compounds read low | z-score (concentration not given with the values); in the data active = z-score below about -2, passing the limit was not always enough
PV pol inh: poliovirus RNA polymerase inhibition. % elongation, % (compound at 16.7 µg/mL). AID 588519. 0.66% of 150,000 active. P03300. poliovirus polymerase elongation, fluorescence polarization; active compounds read low; in the data active = % elongation below about 90%
Target sequence (P03300 1749-2209 limits assumed): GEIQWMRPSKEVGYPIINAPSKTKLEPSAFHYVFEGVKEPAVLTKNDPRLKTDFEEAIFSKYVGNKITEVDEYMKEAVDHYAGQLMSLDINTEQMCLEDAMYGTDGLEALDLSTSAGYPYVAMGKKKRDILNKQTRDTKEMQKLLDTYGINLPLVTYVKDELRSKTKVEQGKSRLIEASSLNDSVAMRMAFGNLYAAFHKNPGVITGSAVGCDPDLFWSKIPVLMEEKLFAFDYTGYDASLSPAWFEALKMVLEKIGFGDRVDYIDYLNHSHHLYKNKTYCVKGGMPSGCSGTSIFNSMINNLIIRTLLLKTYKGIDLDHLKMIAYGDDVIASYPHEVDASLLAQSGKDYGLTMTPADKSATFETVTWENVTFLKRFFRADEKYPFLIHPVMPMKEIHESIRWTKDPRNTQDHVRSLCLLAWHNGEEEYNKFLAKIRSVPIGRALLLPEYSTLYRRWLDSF
Mtb MbtI inh: MbtI salicylate synthase inhibition | 0.89% of 100,000 active | inhibition, % (concentration not given with the values) | purified MbtI enzyme, fluorescence intensity read-out | P9WFX0; in the data active = inhibition mostly above about 56%, no sharp cut-off; inactive = mostly below about 77%
Each line names hits and unclear results; the compound was inactive in the other large screens; ! = not confirmed by another sample. Rows were chosen to be rich in hits. Some 1.5% of all compounds tested hit in one or more screens of this group.

CCOC(=O)c1c(CN(C)C)n(C)c2cc(Br)c(O)c(CN(C)C)c12	none
CCOCCCNc1ncnc2sccc12	PV pol inh 83.0
CC(C)N(C)NC(=S)Nc1ccccc1	MenB inh 41
O=C1C2CN3CN(C2)CC1(c1ccccc1)C3	MenB inh 34
Cn1ccnc1C(O)c1ccc(N)cc1 (stereo not given)	none
O=C(/C=C/c1ccco1)C1C(=O)c2ccccc2C1=O	Mtb MbtI inh 68.8
CN(C)c1nc(-c2ccccc2)[n+](C)s1	AID504770 -3.95!
Cc1ccc(-c2nnc(SCCC(=O)N3CCOCC3)o2)cc1	MenB inh 28
C1=CSC(=C2SC=CS2)S1	MenB inh active, AID504770 -3.6, PV pol inh 59
FC(F)(F)c1ccc(=S)[nH]c1	Mtb MbtI inh 93.4
NC(=O)c1ccccc1NC(=O)CCC1CCCCC1	none
O=C1OCC(CO)N1c1ccccc1 (stereo not given)	PV pol inh 90 (no result: Mtb MbtI inh)
O=c1[nH]c(CN2CCNCC2)nc2ccccc12	none
CC1CCc2c(sc3nc(C(C)C)n4c(SCC(=O)NCc5ccco5)nnc4c23)C1 (stereo not given)	MenB inh 27
O=C(Cc1ccccc1)Nc1sc2c(c1C(=O)Nc1ccccc1)CCCCC2	none (no result: MenB inh, AID504770, Mtb MbtI inh)
O=c1[nH]ccn(-c2ccccc2)c1=O	none
COc1ccc(C(=O)Nc2nc3c(s2)CCc2cc(OC)ccc2-3)cc1	PV pol inh 80 (no result: MenB inh, AID504770, Mtb MbtI inh)
CC1=C(c2ccc(Cl)cc2)S(=O)(=O)N=C1N1CCC(C(=O)NCc2ccccc2F)CC1	none (no result: MenB inh, AID504770, Mtb MbtI inh)
Cc1ccc(CNCCN2CCOCC2)o1	none (no result: Mtb MbtI inh)
Cc1cc(C)c2c(N)c(C3=NC(C)(C)Cc4ccccc43)sc2n1	none (no result: Mtb MbtI inh)
Cc1cc(NC(=O)c2cccc(-n3cnnc3)c2)no1	none
CN(C)C(=S)c1nc2ccccc2[nH]1	none
N#Cc1c(-c2ccccc2)cc(-c2ccccc2)nc1SCC(O)CS(=O)(=O)Cc1ccc(Cl)cc1 (stereo not given)	PV pol inh 89.0 (no result: MenB inh, AID504770, Mtb MbtI inh)
CC1=C(c2ccc(C(C)C)cc2)S(=O)(=O)N=C1N1CCC(C(=O)NCc2ccccc2)CC1	PV pol inh 34.0 (no result: MenB inh, AID504770, Mtb MbtI inh)
Cc1ccc(-c2csc(Nc3ccc(C(=O)O)cc3)n2)c(C)c1	PV pol inh 90.0 (no result: Mtb MbtI inh)
CCN(CC)C(=O)c1sc(NC(=S)Nn2cnnc2)c(C(=O)OC)c1C	Mtb MbtI inh 54.8
CCCc1ccc(OC(C)C(=O)Nc2sc3c(c2C(=O)OC)CCCCC3)cc1 (stereo not given)	PV pol inh 86 (no result: MenB inh, AID504770, Mtb MbtI inh)
Cc1ccc(NC(=O)Sc2ccc(Cl)cc2)cc1	Mtb MbtI inh 57.0
COc1ccc(OC)c(-n2c(N)c(C#N)c3nc4ccccc4nc32)c1	AID504770 -2.1
COc1ccc(CCNC(=S)N2CCCC(C(F)(F)F)C2)cc1 (stereo not given)	PV pol inh 80, Mtb MbtI inh 84
CCCc1n[nH]c(=S)n1N	Mtb MbtI inh 68.8
O=C(CSc1nnc(-c2ccco2)c(-c2ccco2)n1)N1c2ccccc2Sc2ccc(Cl)cc21	MenB inh 32.6
CCOC(=O)c1c(-c2ccccc2)csc1NC(=O)c1cc(-c2cccc(Cl)c2)on1	PV pol inh 84.0 (no result: MenB inh, AID504770, Mtb MbtI inh)
O=C(CSc1cccc[n+]1[O-])NCc1ccc(Cl)cc1	none (no result: MenB inh)
Cc1nn(C)c2c1S(=O)(=O)N=C(SCc1c(F)cccc1Cl)S2	PV pol inh 88, Mtb MbtI inh 84
COc1cc(-c2nnc(SC(=O)OCc3ccccc3)o2)cc(OC)c1OC	none (no result: MenB inh, PV pol inh, Mtb MbtI inh)
C=C(C)CNC(=S)Nc1cc(Cl)ccc1Sc1nncn1C	Mtb MbtI inh 79.2
CC1CN(c2nc(-c3cccs3)cc(C(F)(F)F)c2C#N)CC(C)O1 (stereo not given)	none (no result: MenB inh, PV pol inh, Mtb MbtI inh)
O=C(Nc1cccc(Cl)c1N1CCOCC1)c1ccco1	none
CCC(=O)Nc1nc(-c2ccc(C)cc2C)cs1	none (no result: MenB inh, PV pol inh, Mtb MbtI inh)
S=C(c1ccc(-c2ccccc2)o1)N1CCN(c2ccccc2)CC1	PV pol inh 68.0, Mtb MbtI inh 91.5
NC(=O)CSc1nc2ccc(Cl)cc2[nH]1	none
COC(=O)CC1C(=O)NCCN1C(=O)CSc1nc2ccccc2c(=O)n1-c1ccc(C)cc1 (stereo not given)	none
CCn1cc(C(=O)O)c(=O)c2cc(F)c(N3CCN(C(=O)c4ccccc4F)CC3)cc21	AID504770 -3.75
CC1(C)N([O-])c2ccccc2[N+]1=O	AID504770 -4
O=C1N=c2ccccc2=C1c1c(O)n(-c2cccc(F)c2)[nH]c1=O	Mtb MbtI inh 88
N#Cc1ccccc1N1C(=O)C=CC1=O	AID504770 -3.5 (no result: MenB inh, PV pol inh, Mtb MbtI inh)
Oc1ccccc1-c1nc(/C=C/c2ccccc2Cl)no1	PV pol inh 41 (no result: MenB inh, AID504770, Mtb MbtI inh)
CC1CC(C)CN(C(=O)Cn2nnc(-c3cccc(C(F)(F)F)c3)n2)C1 (stereo not given)	none
Cc1ccccc1C(=O)Nc1ccc(-c2nc3ccccc3o2)cc1	none
CCOc1ccc(S(N)(=O)=O)cc1	none (no result: MenB inh, PV pol inh, Mtb MbtI inh)
O=C(Cc1nc2ccccc2[nH]1)c1ccccc1	none (no result: MenB inh)
Cc1nn(-c2ccccc2)c(OC(=O)c2ccccc2Cl)c1S(=O)(=O)c1ccccc1	none (no result: MenB inh, AID504770, Mtb MbtI inh)
Cc1nc(-c2ccc(Cl)cc2)sc1CCNC(=O)C(=O)Nc1ccc2c(c1)OCO2	none (no result: MenB inh, AID504770, Mtb MbtI inh)
O=C1CSc2nnc(-c3cccs3)n21	PV pol inh 57
Cc1ccccc1N1C(=O)C=CC1=O	Mtb MbtI inh 100
c1ccc(-c2nccnc2-c2ccccn2)nc1	none (no result: MenB inh, PV pol inh, Mtb MbtI inh)
N#Cc1c(N2CCCC2)nc(N)c2c(N)nc(N3CCCC3)cc12	PV pol inh 74
COC(=O)C(C)N1C(=O)S/C(=C/c2ccc(N3CCCCCC3)o2)C1=O (stereo not given)	Mtb MbtI inh 53
N#CC1=C(Nc2ccc(Br)cc2)CCC1	none
Cc1ccc(-c2csc(N3CCC(C(N)=O)(N4CCCCC4)CC3)n2)cc1	none
CCOC(=O)c1c(-c2ccccc2)oc2ccc(O)c(CN3CCCC3)c12	none
CN1CCCNC1c1ccc(-c2ccc(Br)cc2)o1 (stereo not given)	none
O=C1CC(Sc2cccs2)C(=O)N1c1ccccc1 (stereo not given)	none (no result: MenB inh, PV pol inh, Mtb MbtI inh)
CC1(C)CC(NC(=O)CCCC(=O)O)CC(C)(C)N1	none
O/N=C(\c1ccccc1)c1ccc(Cl)cc1	none (no result: MenB inh, PV pol inh, Mtb MbtI inh)
O=C(O)CCC(=O)Nc1ccc(Oc2ncnc3cc(Cl)ccc23)nc1	none
O=C1OC2(O)c3ccccc3C(=O)N2c2ccccc21 (stereo not given)	none
Cc1noc(C)c1CSc1ccccc1C(=O)NC(C)c1ccc2c(c1)OCCO2 (stereo not given)	Mtb MbtI inh 89
C/C(N)=C(/C#N)C(=O)CSc1nnc(-c2ccccc2)o1	none
CC1Cc2ccccc2N1C(=O)CSc1ncccc1C(=O)O (stereo not given)	none
CCc1cccc(-n2c(C)nc3c(cnn3-c3ccc(Cl)cc3)c2=O)c1	none (no result: MenB inh, AID504770, Mtb MbtI inh)
O=C(COc1ccccc1)Nc1sc2c(c1C(=O)Nc1ccccc1Cl)CCCCC2	none (no result: MenB inh, AID504770, Mtb MbtI inh)
Cc1cc(C)n(CC(C)O)c(=O)c1C#N (stereo not given)	none
COc1ccc(C2(C(=O)N3CCC(n4nc(-c5ccccc5)oc4=O)CC3)CC2)cc1	none
O=C1c2ccccc2C(=O)N1c1cccnc1	none (no result: MenB inh, PV pol inh)
C=CCn1cnc2c1c(=O)[nH]c(=O)n2C	none
CC(C)n1cn[nH]c1=S	Mtb MbtI inh 59
CCc1ccc2c(c1)S(=O)(=O)C(C(F)(F)F)CO2 (stereo not given)	PV pol inh 84 (no result: Mtb MbtI inh)
Cc1ccccc1N1C(=O)Cc2ccccc2C1=O	PV pol inh 48
CCOC(=O)c1c(C)c(C)c(C)[nH]c1=S	Mtb MbtI inh 91
c1csc(-c2nnc3n2-c2ccccc2SC3)c1	none
